Source: PubChem BioAssay AID1645887 (National Center for Advancing Translational Sciences (NCATS), 2021)
In all, about 16,000 compounds went through this assay and about 40 (0.2%) were called active. Not shown: some 1% with an inconclusive outcome. Calls follow the shape of the dose curve; as a rule, active = well fitted activation curve with a large enough effect; inconclusive = small, poorly fitted or top-dose-only effect, or another doubt; inactive = no such curve, though single readings can be large or run the other way. What follows is part of a selection rich in actives, with near analogues and random picks from the rest. The source holds several records for some structures; these can differ, active in one and inactive in another. Residues, ends and D or L forms follow the SMILES beside them.

What follows are compounds tested against Rap guanine nucleotide exchange factor 4 (Homo sapiens) (UniProt Q8WZA2) (assay: Validation qHTS for agonist of cAMP-regulated guanine nucleotide exchange factor 4 (EPAC2)). Settings: EPAC2 Rap1B BODIPY-GDP exchange, fluorescence; activation: hits give high values.
How it was run: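 Fluorescent exchange assay: 100 nM EPAC2 with 250 nM RAP1B-BODIPY-GDP and 50 uM GDP; compound added, 5 min at room temperature, then read (ex 480/em 540 nm) every 5 min for 30 min. Normalized to 6.5 mM cAMP agonist control.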
% is scaled to controls: 0 for no effect and ±100 for the full control effect; potency is read from the fitted curve at half-maximal effect.
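For activation in this document: exchange makes BODIPY-GDP fluorescence drop when released from Rap1B; series mostly up to about 150 µM.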

Sequence of Rap guanine nucleotide exchange factor 4 (Homo sapiens) (Q8WZA2 whole entry, looked up): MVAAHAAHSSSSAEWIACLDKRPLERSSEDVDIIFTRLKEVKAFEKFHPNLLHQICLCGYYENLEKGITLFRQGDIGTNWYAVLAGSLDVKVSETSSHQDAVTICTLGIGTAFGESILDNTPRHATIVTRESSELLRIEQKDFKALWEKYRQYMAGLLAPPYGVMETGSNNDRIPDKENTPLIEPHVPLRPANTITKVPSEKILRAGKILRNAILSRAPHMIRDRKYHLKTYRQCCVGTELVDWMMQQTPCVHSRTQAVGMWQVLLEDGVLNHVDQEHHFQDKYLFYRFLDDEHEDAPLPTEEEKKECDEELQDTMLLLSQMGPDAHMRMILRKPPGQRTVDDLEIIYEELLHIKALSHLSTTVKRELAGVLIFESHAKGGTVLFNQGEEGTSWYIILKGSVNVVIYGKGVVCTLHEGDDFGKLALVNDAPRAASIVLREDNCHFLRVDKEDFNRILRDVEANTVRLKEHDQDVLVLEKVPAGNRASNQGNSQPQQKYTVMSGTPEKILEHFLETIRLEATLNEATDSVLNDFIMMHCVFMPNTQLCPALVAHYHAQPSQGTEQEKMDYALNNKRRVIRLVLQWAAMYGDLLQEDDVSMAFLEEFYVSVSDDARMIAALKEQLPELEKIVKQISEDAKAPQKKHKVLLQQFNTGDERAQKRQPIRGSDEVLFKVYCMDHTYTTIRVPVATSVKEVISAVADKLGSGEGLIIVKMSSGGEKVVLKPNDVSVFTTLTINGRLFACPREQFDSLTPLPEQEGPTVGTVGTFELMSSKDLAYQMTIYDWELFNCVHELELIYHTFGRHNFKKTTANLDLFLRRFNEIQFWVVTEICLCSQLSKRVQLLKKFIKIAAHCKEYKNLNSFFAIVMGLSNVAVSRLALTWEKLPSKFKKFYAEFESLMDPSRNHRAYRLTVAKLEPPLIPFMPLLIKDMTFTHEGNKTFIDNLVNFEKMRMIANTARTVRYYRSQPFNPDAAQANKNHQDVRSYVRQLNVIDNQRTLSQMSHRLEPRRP

| Structure (SMILES) | activation | Potency |
| --- | --- | --- |
| Cc1oc(-c2ccccc2NC(=O)c2ccccc2)nc1CNC(=O)C1CC(=O)OC12CCCCC2 (stereo not given) | -5.24% (inactive) | – |
| COc1ccccc1-c1ccnc(-n2ncc(C(=O)NCc3cccnc3)c2C)n1 | 8.95% (inactive) | – |
| CC(C)NC(=O)N1CCC2(CC1)CCN(S(=O)(=O)c1ccccc1)CC2 | -7.09% (inactive) | – |
| CC(C)(CNC(=O)c1cnn(-c2nccc(-c3ccccc3F)n2)c1C1CC1)N1CCOCC1 | -17.8% (inactive) | – |
| COc1ccc(CN([C@H](CO)CC(C)C)S(=O)(=O)N(Cc2ccccc2)[C@H](CO)CC(C)C)cc1 | -27.3% (inactive) | – |
| COCCn1c(=O)c(CCc2ccccc2)nc2cnc(N3CCN(C)CC3)nc21 | -2.75% (inactive) | – |
| CC[C@H]1OC(=O)[C@H](C)[C@@H](O[C@H]2C[C@@](C)(OC)[C@@H](O)[C@H](C)O2)[C@H](C)[C@@H](O[C@@H]2O[C@H](C)C[C@H](N(C)C)[C@H]2O)[C@](C)(O)C[C@H](C)C(=NOCOCCOC)[C@H](C)[C@@H](O)[C@]1(C)O | -4.72% (inactive) | – |
| CN(C)CCc1c[nH]c2ccc(CS(=O)(=O)N3CCCC3)cc12 | -8.07% (inactive) | – |
| CC(=O)OCC1=C(C(=O)O)N2C(=O)C(NC(=O)CSc3ccncc3)[C@@H]2SC1 (stereo not given in full) | -16.2% (inactive) | – |
| O=C(O)c1ccc2nc(-c3ccccc3)c(-c3ccccc3)nc2c1 | 11.6% (inactive) | – |
| CC(C)CC(NC(=O)CN)C(=O)NC(Cc1ccccc1)C(=O)O (stereo not drawn) (H-Gly-Leu-Phe-OH; configuration not given here) | -3.33% (inactive) | – |
| CN(C)CCc1c[nH]c2ccc(C[C@H]3COC(=O)N3)cc12 | – | 126 µM (active) |
| O=C(CNC(=O)c1cccnc1)c1ccc(F)cc1 | -17.4% (inactive) | – |
| O=C(O)CCC(=O)OC[C@@H](NC(=O)C(Cl)Cl)C(O)c1ccc([N+](=O)[O-])cc1 (stereo not given in full) | -9.09% (inactive) | – |
| CC(=O)Nc1ccc(S[C@@H](CCN2CC[C@H](C(C)(C)C)CCC2=O)c2ccccc2)cc1 | -31.2% (inactive) | – |
| COC(=O)C(O)C1C(C)(C)C(OC(C)=O)C2CC3=C4CC(=O)OC(c5ccoc5)[C@]4(C)CCC3[C@@]1(C)C2=O (stereo not given in full) | -10.7% (inactive) | – |
| CNS(=O)(=O)Cc1ccc2[nH]cc(CCN(C)C)c2c1 | -28% (inactive) | – |
| O=c1oc2c(O)c(O)cc3c(=O)oc4c(O)c(O)cc1c4c23 | 0.203% (inactive) | 126 µM (active) |
| O=S1(=O)CCOCCCN1Cc1cccc(F)c1 | -1.25% (inactive) | – |
| COC(=O)CC[C@H](N)C(=O)O | -14% (inactive) | – |
| O=C(Nc1ccc(C(F)(F)F)cc1[N+](=O)[O-])O[C@H]1[C@H](Cc2ccccc2)NS(=O)(=O)[C@H]2C[C@@H]3C=C[C@]12O3 | -19.6% (inactive) | – |
| Cc1ccc(C(C)CCN2CCOc3ccc(CN4CCOCC4)cc3C2)o1 (stereo not given) | 1.95% (inactive) | – |

| Structure (SMILES) | activation | Potency |
| --- | --- | --- |
| FC(F)OC(Cl)C(F)(F)F (stereo not given) | – | 31.6 µM (active) |
| CN(C)c1ncnc2ccc(-c3cccc(C#N)c3)cc12 | -0.384% (inactive) | – |
| COc1ccc(-n2c(=O)c(-c3cccs3)nc3cnc(Nc4ccccc4)nc32)cc1 | -5.89% (inactive) | – |
| CCN(CC)CCCC(C)Nc1cc(/C=C/c2ccccc2Cl)nc2cc(Cl)ccc12 (stereo not given) | 16.5% (inactive) | – |
| COc1cccc(Cn2c(=O)c(C)nc3cnc(N4CCOCC4)nc32)c1 | 1.39% (inactive) | – |
| Nc1cc(-c2ccncc2)c[nH]c1=O | – | 100 µM (active) |
| FC(F)(F)C(Cl)Br (stereo not given) | -29.1% (inactive) | – |
| CC(=O)[C@]1(O)Cc2c(O)c3c(c(O)c2[C@@H](O[C@H]2C[C@H](N)[C@H](O)[C@H](C)O2)C1)C(=O)c1c(O)cccc1C3=O | – | 100 µM (active) |
| C[C@@H](N)CCCP(=O)(O)O | -1.34% (inactive) | – |
| Cc1cccc(CN2Cc3cccc4c3[C@H](C=CC4)CC2=O)c1 | -35.8% (inactive) | – |
| CC(=O)NCC(=O)NCC1Cc2cc(C)cc(-c3ccccn3)c2O1 (stereo not given) | 0.493% (inactive) | – |
| O=C(c1cccc(F)c1)N1CCC2(CC1)CN(c1ccccc1)C2 | 4.44% (inactive) | – |
| Nc1ncnc2c1ncn2[C@@H]1O[C@H](COP(=O)(O)OP(=O)(O)OP(=O)(O)O)[C@@H](O)[C@H]1O | 1.95% (inactive) | – |
| COc1ccccc1CCNc1ncnc2sc(C(=O)N3CCCC3)c(C)c12 | -2.93% (inactive) | – |
| CCCN(CCC)c1ccc(/C=C/c2ccnc3ccccc23)cc1 | – | 100 µM (active) |
| Cc1noc(C)c1-c1nccc(NC2CC2)n1 | -2.86% (inactive) | – |
| CC(=O)Oc1ccc2c(c1)CCC1C2CC[C@]2(C)C(OC(C)=O)CCC12 (stereo not given in full) | -1.9% (inactive) | – |
| OCCN(CCO)c1ccc(/C=C/c2ccnc3ccccc23)cc1 | -44.7% (inactive) | – |
| CC[C@@]1(O)C(=O)OCc2c1cc1n(c2=O)Cc2cc3c([N+](=O)[O-])cccc3nc2-1 | 5.92% (inactive) | – |
| CC(=O)OC1CCC2(C)C3CC(=O)C4(C)C(CC5OC6(CCC(C)CO6)C(C)C54)C3CC[C@H]2C1 (stereo not given in full) | -13.5% (inactive) | – |
| OC(c1ccc2c(c1)CN(Cc1cccn1-c1ncccn1)CCO2)C1CCCCC1 (stereo not given) | -21.5% (inactive) | – |
| O=c1c(-c2ccc(F)c(F)c2)nc2cncnc2n1Cc1ccccc1 | -20.1% (inactive) | – |
